The whole screen tested about 340,000 compounds, of which about 2,100 (0.62%) were called active. The list is a sample of the results. Potency and affinity values are given separately. Values without a mark were called inactive.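 The calls were made as follows: active = first-screen hits whose inhibition reached a set limit at any dose in the follow-up dose series; inconclusive = inhibition above the set first-screen limit but never retested; inactive = the rest.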

These results are taken from PubChem BioAssay AID624330 (Southern Research Specialized Biocontainment Screening …, 2012).

In the assay the target is Rac GTPase-activating protein 1 (Homo sapiens) (UniProt Q9H0H5). The assay is described as follows: blockers of MgcRacGAP-driven Rac1 GTP hydrolysis – biochemical, ADP Hunter fluorescence, primary and confirmatory, confirmation (AID 624330).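 Also: fluorescence reports GDP produced by GAP-driven GTP hydrolysis.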 Particulars: MgcRacGAP-stimulated Rac1 GTP hydrolysis, at 30 µM, hits give high values, GST-tagged Rac1 F28L mutant substrate.
Chain of Rac GTPase-activating protein 1 (Homo sapiens) (Q9H0H5 whole entry, looked up): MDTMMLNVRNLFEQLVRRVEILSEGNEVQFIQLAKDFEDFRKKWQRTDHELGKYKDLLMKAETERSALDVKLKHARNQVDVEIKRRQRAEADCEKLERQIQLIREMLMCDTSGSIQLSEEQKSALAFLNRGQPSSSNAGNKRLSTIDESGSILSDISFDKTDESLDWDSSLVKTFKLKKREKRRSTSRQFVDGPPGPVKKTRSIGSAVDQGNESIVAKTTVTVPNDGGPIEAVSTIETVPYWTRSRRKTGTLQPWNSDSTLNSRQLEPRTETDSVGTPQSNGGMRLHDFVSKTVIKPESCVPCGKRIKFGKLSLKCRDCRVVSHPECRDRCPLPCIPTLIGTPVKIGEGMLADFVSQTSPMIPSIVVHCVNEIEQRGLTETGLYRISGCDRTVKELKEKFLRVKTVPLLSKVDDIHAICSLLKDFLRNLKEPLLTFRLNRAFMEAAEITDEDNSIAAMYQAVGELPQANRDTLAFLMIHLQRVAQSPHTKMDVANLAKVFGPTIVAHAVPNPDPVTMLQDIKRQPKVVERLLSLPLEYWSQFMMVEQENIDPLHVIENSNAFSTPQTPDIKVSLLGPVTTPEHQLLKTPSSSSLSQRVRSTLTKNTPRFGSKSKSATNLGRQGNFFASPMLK
Turning to `CCC(C)NC(=O)C1c2ccccc2C(=O)N1Cc1ccc(F)cc1` (stereo not drawn), the inhibition – broadly, the change of the read-out against control, counted positive when it falls – is 8.48%.
With `COc1ccc(NC(=O)CCCC(=O)O)cc1Cl`, the inhibition is 4.87%.
With `CC(=O)c1ccc(S(=O)(=O)NCCC(=O)OC(C)C(=O)Nc2ccc(F)cc2)cc1` (stereo not drawn), the inhibition is 5.33%.
Regarding `N#C/C(=C\c1cn(CC(=O)N2CCCCC2)c2ccccc12)C(=O)NCc1ccc2c(c1)OCO2`, the inhibition is 8.24%.
In the case of `Cc1cc(NC(=O)c2ccc(C#N)cc2)n(-c2ccccn2)n1`, the inhibition is 4.99%.
On to `N#Cc1ccc(OCc2nnc(SCC(=O)N3CCCc4ccccc43)n2-c2ccccc2)cc1`, for which the inhibition is 3.45%.
In the case of `CCCCN(C)CCNC(=O)Cn1c(=O)sc2ccccc21`, the inhibition was 5.94%.
For `NC(N)=Nc1ccc(C=C2C=Cc3ccccc32)cc1`, the inhibition was 1.28%.
With `C=CCN(CC=C)Cc1nc(N)nc(Nc2ccccc2C)n1`, the inhibition was 6.1%.
Take `CC1(C)CC(=O)C([N+](=O)[O-])=C(NCCCC(=O)O)C1`: the inhibition is 6.3%.
Regarding `CCOC(=O)CN=C1CC(C)(C)CC2=C1Sc1ncnc(N(C)C)c1N2`, the inhibition is 6.53%.
In the case of `Cc1ccc(S(=O)(=O)/N=C/N(C)C)cc1`, the inhibition is 4.85%.
With `O=C(NCc1ccco1)c1ccc(S(=O)(=O)N2CCOCC2)cc1`, the inhibition was 12.1%.
As for `CCOC(=O)c1ccc(NC(=O)Nc2c(C)nn(C)c2C)cc1`, the inhibition is 6.05%.
Turning to `COc1ccc(CCNc2ccc(N3C(=O)CC(C)C3=O)cc2[N+](=O)[O-])cc1` (stereo not drawn), the inhibition was 3.45%.
With `CC1CC(=O)N(c2ccc(NCCc3ccccc3)c([N+](=O)[O-])c2)C1=O` (stereo not drawn), the inhibition was 12.4%.
For the compound `COCCNC(=O)C1CCCN(S(=O)(=O)c2c(C)noc2/C=C/c2cccs2)C1` (stereo not drawn), the inhibition is 5.26%.
With `Cc1cc(Cc2cc(C)c(N)cc2C)c(C)cc1N`, the inhibition was 11.3%.
To `Cc1cc(C)c(N)cc1C` belongs 5.41%; to `COc1ccc(S(=O)(=O)N(C)C[C@H]2Oc3c(NC(=O)C4CC4)cccc3C(=O)N([C@H](C)CO)C[C@@H]2C)cc1`, 13.9%; to `CC(=O)c1c(Nc2cccc(F)c2)oc(C)cc1=O`, 8.68%.
For `CCc1ccc(Nc2oc(C)cc(=O)c2C(C)=O)cc1`, the inhibition was 2.6%.
In the case of `O=C(c1cccc(NS(=O)(=O)c2ccc(Br)cc2)c1)N1CCN(c2ccccc2O)CC1`, the inhibition was -1.11%.
For `CC(O)CNc1nc2ccccc2n1CC(=O)NC12CC3CC(CC(C3)C1)C2` (stereo not drawn), the inhibition is -6.35%.
Consider `O=C(Nc1ccccc1)c1cccc(NC(=O)c2ccco2)c1`, for which the inhibition is 11.5%.
`Clc1cccc(Cl)c1OCCOCCNCc1ccccc1`: the inhibition is 22.1%.
Take `CCOc1ccc(OCCOCCNCCOC)cc1`: the inhibition was 12.8%.
For `Cc1cc(Cl)cc(C)c1OCCNCc1ccccc1`, the inhibition was 26.3%.
With `O=[N+]([O-])c1ccccc1OCCCNCc1ccccc1`, the inhibition was 21.2%.
To `Cc1cc(OCCOCCN(C)C)ccc1Cl` belongs 9.69%; to `CCc1cc(OCCCCNCc2ccccc2)ccc1Cl`, 28.9%; to `O=[N+]([O-])c1ccccc1OCCOc1ccccc1[N+](=O)[O-]`, 7.67%.
For `CCCOc1ccc(OCCOCCNCc2ccccc2)cc1`, the inhibition is 19.2%.
